In PubChem BioAssay AID1159580 (chemical genetic matrix, 2015):
The whole screen tested about 5,500 compounds, of which about 2,000 (36%) were called active. Roughly 18% stayed inconclusive and do not appear here. Cut-off read from the data, not from the text of the source: active = normalized growth mostly below about 0.91 (no sharp cut-off); inconclusive = no clear call, values can overlap the other calls; inactive = mostly above about 0.92. This is one part of the list.

Test: chemical genetic growth profiling, strain panel (AID 1159580);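 note: tested at 20 µM; growth read once vehicle control cultures reached saturation at 30 °C; 1 = growth at the plate median or of vehicle wells; lower values mean less growth of the strain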
Settings: S. cerevisiae deletion strains, growth OD

Measured: normalized growth

CC(C)=CCCC(C)C1CC[C@@]2(C)C3=C(CC[C@]12C)C1(C)CC[C@H](O)C(C)(C)C1CC3 (stereo not given in full)
inactive: locus YBR021W, strain FUR4, active compounds read low 0.867 | locus YBR229C, strain ROT2, active compounds read low 1.02 | locus YCL029C, strain bik1, active compounds read low 0.972 | locus YDL035C, strain GPR1, active compounds read low 0.904 | locus YDL074C, strain BRE1, active compounds read low 0.962 | locus YDL101C, strain DUN1, active compounds read low 0.992 | locus YDL185W, strain tfp1, active compounds read low 1.01 | locus YDL192W, strain arf1, active compounds read low 0.977 | locus YDR101C, strain arx1, active compounds read low 1.01 | locus YDR150W, strain NUM1, active compounds read low 1.05 | locus YDR162C, strain NBP2, active compounds read low 0.958 | locus YDR318W, strain mcm21, active compounds read low 0.985 | locus YDR388W, active compounds read low 1.03 | locus YDR502C, strain sam2, active compounds read low 0.945 | locus YER110C, active compounds read low 1.01 | locus YER155C, strain BEM2, active compounds read low 1.03 | locus YER167W, strain BCK2, active compounds read low 1.05 | locus YGL086W, strain mad1, active compounds read low 1 | locus YGL248W, strain PDE1, active compounds read low 0.929 | locus YGR135W, strain pre9, active compounds read low 0.941 | locus YGR252W, strain gcn5, active compounds read low 0.78 | locus YHR079C, strain IRE1 (second series), active compounds read low 1.01 | locus YHR094C, strain hxt1, active compounds read low 1.02 | locus YHR129C, strain ARP1, active compounds read low 1.04 | locus YHR200W, strain rpn10, active compounds read low 1.01 | locus YIL066C, strain RNR3, active compounds read low 1.03 | locus YIL073C, strain SPO22, active compounds read low 0.923 | locus YIL125W, strain kgd1, active compounds read low 1.04 | locus YIR030C, strain dcg1, active compounds read low 1.02 | locus YJL095W, strain BCK1, active compounds read low 0.947 | locus YJL134W, strain LCB3, active compounds read low 1.04 | locus YJL168C, strain set2, active compounds read low 1.02 | locus YJL187C, strain SWE1 (second series), active compounds read low 0.959 | locus YKL068W, active compounds read low 1.03 | locus YKL085W, strain MDH1 (second series), active compounds read low 1.05 | locus YKL085W, strain MDH1, active compounds read low 1.05 | locus YKR001C, strain vps1, active compounds read low 0.94 | locus YLR039C, strain RIC1, active compounds read low 0.702 | locus YLR058C, strain SHM2, active compounds read low 0.981 | locus YLR102C, strain apc9, active compounds read low 1.01 | locus YLR262C, strain YPT6, active compounds read low 0.664 | locus YLR268W, strain sec22, active compounds read low 0.957 | locus YLR371W, strain rom2, active compounds read low 1.02 | locus YLR418C, strain cdc73, active compounds read low 0.877 | locus YML016C, strain PPZ1, active compounds read low 1.03 | locus YML032C, strain rad52, active compounds read low 0.956 | locus YML124C, strain tub3, active compounds read low 1.03 | locus YMR078C, strain ctf18, active compounds read low 1.03 | locus YMR223W, strain ubp8, active compounds read low 0.978 | locus YMR307W, strain GAS1, active compounds read low 0.952 | locus YNL067W, strain RPL9B, active compounds read low 0.988 | locus YNL128W, strain TEP1, active compounds read low 0.98 | locus YNL233W, strain BNI4, active compounds read low 0.994 | locus YNL250W, strain rad50, active compounds read low 0.966 | locus YNL271C, strain bni1, active compounds read low 0.994 | locus YNL298W, strain CLA4, active compounds read low 0.924 | locus YNL307C, strain MCK1, active compounds read low 0.998 | locus YNR052C, strain pop2, active compounds read low 0.961 | locus YOL006C, strain TOP1, active compounds read low 0.903 | locus YOL012C, strain htz1 1.68 | locus YOL147C, strain pex11, active compounds read low 1.04 | locus YOR061W, strain CKA2, active compounds read low 1.01 | locus YOR069W, strain VPS5, active compounds read low 1.02 | locus YOR136W, strain idh2, active compounds read low 0.998 | locus YOR144C, strain elg1, active compounds read low 1.02 | locus YOR184W, strain ser1, active compounds read low 0.891 | locus YOR316C, strain cot1, active compounds read low 1.02 | locus YPL241C, strain CIN2, active compounds read low 1.03 | locus YPR119W, strain clb2, active compounds read low 1.03 | locus YPR141C, strain kar3, active compounds read low 1.04 | locus YPR163C, strain tif3, active compounds read low 0.93 | locus YPR167C, strain met16, active compounds read low 0.973 | strain wtn01, active compounds read low 0.974
active: locus YGL078C, strain dbp3, active compounds read low 0.875 | locus YKL009W, strain mrt4, active compounds read low 0.822
